The values that follow come from PubChem BioAssay (Tox21).

Values joined by “and” are separate entries in the source; they are usually repeats but may differ in a detail not shown here. Equal entries are not always repeated. Inconclusive results are not listed. A call without a number means that no potency is given here. Where a structure was tested more than once in an assay, its records may differ in their call. Active and inactive are the calls of the source. Calls follow the shape of the full dose curve.
Potency is read from the fitted curve at half-maximal effect.

The target of the experiment is Acetylcholinesterase (Homo sapiens) (UniProt P22303). The experiment in a line: Acetylcholinesterase (AChE) small molecule antagonists: fluorescence cell-based qHTS assay (AID 1347398). Also: nearly all actives have a fitted effect of over 50% in size. The conditions noted are these: SH-SY5Y cells; Potency: AChE activity; series mostly up to 115 µM. From the text: National Center for Advancing Translational Sciences [NCATS]
Chain of Acetylcholinesterase (Homo sapiens) (P22303 whole entry, looked up): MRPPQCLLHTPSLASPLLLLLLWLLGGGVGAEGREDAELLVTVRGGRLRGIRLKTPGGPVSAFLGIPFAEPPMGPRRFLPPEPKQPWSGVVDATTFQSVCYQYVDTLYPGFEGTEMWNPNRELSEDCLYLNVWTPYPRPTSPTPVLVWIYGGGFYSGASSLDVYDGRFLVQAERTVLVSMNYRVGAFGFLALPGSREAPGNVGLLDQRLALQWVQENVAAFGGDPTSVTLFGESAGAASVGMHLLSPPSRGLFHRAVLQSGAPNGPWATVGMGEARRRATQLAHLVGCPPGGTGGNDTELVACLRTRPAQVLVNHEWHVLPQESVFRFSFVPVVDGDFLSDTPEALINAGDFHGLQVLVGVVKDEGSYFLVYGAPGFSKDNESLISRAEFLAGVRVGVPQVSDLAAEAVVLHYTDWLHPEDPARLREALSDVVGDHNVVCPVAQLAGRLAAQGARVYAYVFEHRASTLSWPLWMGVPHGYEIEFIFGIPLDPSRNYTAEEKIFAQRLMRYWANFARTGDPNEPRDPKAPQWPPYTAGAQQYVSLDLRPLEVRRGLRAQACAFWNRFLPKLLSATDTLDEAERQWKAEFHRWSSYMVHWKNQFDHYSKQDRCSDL
Division of Preclinical Innovation [DPI]
U.S. Environmental Protection Agency [EPA]
National Institutes of Environmental Health Sciences [NIEHS]
National Toxicology Program [NTP]
U.S. Food and Drug Administration [FDA]
Acetylcholinesterase (AChE) is the primary cholinesterase in the body that hydrolyzes a key neurotransmitter, acetylcholine. Inhibition of AChE activity can lead to neurotoxicity. Known inhibitors of AChE include organophosphorous pesticides (OP), chemical warfare agents, drugs, and various phytochemicals.
A homogenous cell-based assay using Amplitetrade mark Fluorimetric Acetylcholinesterase Assay Kit *Green Fluorescence* (AAT Bioquest, Sunnyvale, CA) was used to evaluate the chemicals in the Tox21 10K library that inhibit AChE activity. The assay uses Thiolite Green to quantify the thiocholine produced from the hydrolysis of acetylthiocholine by AChE from the SH-SY5Y cells. AChE can hydrolyze acetylthiocholine to create thiocholine. Thiolite Green is fluorescent when reacting with thiocholine. It has spectral properties similar to those of fluorescein. The fluorescence intensity of Thiolite Green is used to measure AChE activity. Its signal can be easily read by a fluorescence microplate reader at Ex/Em = 490/520 nm.
Tox21 Assay Protocol Summary:
For cell-based AChE assay, 2,000 SH-SY5Y cells in 4 uL/well were dispensed into black, clear-bottom 1536-well plates using a Multidrop Combi (Thermo Scientific) dispenser. The assay plates were incubated overnight at 37 C to allow cells to attach to the wells, followed by the transfer of 23 nL compound or DMSO (vehicle control) by a Pintool station (Wako Automation, CA). The plates were incubated for 30 min at 37 C and 5% CO2, followed by the addition of 4 uL of detection cocktail solution (ThioliteGreen, acetylthiocholine) into each well using Flying Reagent Dispenser (Beckman Coulter, CA) and then following 40 min incubation at room temperature. Fluorescent intensity (Ex/Em = 490/520 nm) was measured using an Envision plate reader (PerkinElmer, MA).
`O=c1nc(O)n(Cl)c(=O)n1Cl`: the Potency entry is “inactive”.
In the case of `Oc1ccccc1-c1ccccc1`, the Potency entry was “inactive”.
Regarding `O=C(O)c1nc(Cl)ccc1Cl`, the Potency result is “inactive”.
Under `CCC[N+]1(C)CCCCC1` stands “inactive”; under `CCCCCCCCCCn1cc[n+](C)c1`, 35.7 µM (active) [middle of 6 runs]; under `CC[n+]1ccccc1`, “inactive”.
Under `CNC` stands “inactive”; under `C=CCOC(Cn1ccnc1)c1ccc(Cl)cc1Cl` (stereo not drawn), “inactive”.
As for `O=C(O)C(Cl)(Cl)Cl`, the entry is “inactive”.
Consider `O=C(O)CCl`, for which the Potency result was “inactive”.
Under `C[C@]12CCC(=O)C=C1CC[C@@H]1[C@@H]2CC[C@]2(C)C(=O)CC[C@@H]12` stands “inactive”; under `CCCCCCCCCCCC(=O)O`, “inactive”; under `Nc1ccc(-c2ccc(N)cc2)cc1`, “inactive”.
Turning to `OCCOc1ccccc1`, the Potency result is “inactive”.
Under `Nc1ccc(Cl)cc1` stands “inactive”.
With `COCC(=O)N(c1c(C)cccc1C)C(C)C(=O)OC` (stereo not drawn), the Potency result is “inactive”.
`CCCCCCCCCCCCCC[P+](CCCCCC)(CCCCCC)CCCCCC`: the Potency is 35.7 µM (active) and 71.6 µM (active) and inactive.
On to `CCCC[N+]1(C)CCCCC1`, for which the Potency result is “inactive”.
As for `CC(=O)[O][Hg][c]1ccccc1`, the figure is 62.7 µM (active) and 56.4 µM (active); as for `O=C(O)COc1ccc(Cl)cc1Cl`, “inactive”.
Take `CCOP(=S)(OCC)Oc1ccc2c(C)c(Cl)c(=O)oc2c1`: the Potency was 12.8 µM (active) and 25.2 µM (active) and inactive.
As for `CC(Cl)(Cl)C(=O)O`, the entry is “inactive”.
Under `CCCn1cc[n+](C)c1` stands “inactive”; under `Cc1cc(-c2ccc(N)c(C)c2)ccc1N`, “inactive”.
`CCn1cc[n+](C)c1C`: the Potency entry is “inactive”.
As for `Cc1cc(Cl)ccc1OCC(=O)O`, the entry is “inactive”.
For the molecule `O=C(O)C(Cl)Cl`, the Potency result was “inactive”.
Under `O=[N+]([O-])c1ccccc1O` stands “inactive”.
Turning to `CCCCCCCCCCCCOS(=O)(=O)O`, the Potency entry is “inactive”.
As for `O=P1(N(CCCl)CCCl)NCCCO1` (stereo not drawn), the entry is “inactive”; as for `CCNc1nc(Cl)nc(NCC)n1`, “inactive”; as for `O=c1[nH]c(=O)n(Cl)c(=O)n1Cl`, “inactive”.
Under `C[N+](C)(C)Cc1ccccc1` stands “inactive”.
Under `COP(=O)(OC)OC=C(Cl)Cl` stands “inactive”; under `CC[N+]1(C)CCCC1`, “inactive”.
Turning to `C1CCC(NC2CCCCC2)CC1`, the Potency entry is “inactive”.
Regarding `CCC(=O)C(CC(C)N(C)C)(c1ccccc1)c1ccccc1` (stereo not drawn), the Potency entry is “inactive”.
Under `Nc1ccc(-c2ccc(N)c(Cl)c2)cc1Cl` stands “inactive”.
